An excerpt weighted towards active compounds, which were near 7.5% of everything screened.
VP16 counter: VP16 counterscreen qHTS for inhibitors of ROR gamma transcriptional activity; Drosophila S2 Gal4-VP16 UAS-luciferase, luminescence, 20 h; Potency, µM (top dose mostly 53.6 µM), inactives show top-dose activity, negative = inhibition, actives largely listed as inhibitors; 3.5% of 310,000 active;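 further: Gal4-VP16 expression switched on by copper sulfate through the metallothionein promoter; potency means the concentration at half of the fitted maximal effect; nearly all actives have a fitted effect of over 50% in size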
ELG1 DNA repair: qHTS screen for small molecules that inhibit ELG1-dependent DNA repair in human embryonic kidney (HEK293T) cells expressing luciferase-tagged ELG1; HEK293T ELG1-luciferase reporter, luminescence, 16 h; DNA damage induced by 5-fluorouridine; Potency, µM (top dose mostly 46.1 µM), without a hit: at the top dose activity change, negative = inhibition, hits mostly inhibitors; 2.3% of 330,000 active; AID 504467, 2011; further: potency means the concentration at half of the fitted maximal effect; nearly all actives have a fitted effect of over 55% in size
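HEK293T cells expressing luciferase-tagged ELG1 (2,000/well) received 5-Fluorouridine plus compound or DMSO for 16 hr at 37 °C. Luciferase was read by ONE-Glo luminescence after 30 min at room temperature.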
TSHR antagonist: Antagonists of the Thyroid Stimulating Hormone Receptor: HTS campaign | activity change, negative = inhibition, % at 11.5 µM | TSHR-expressing cells, TSH-stimulated cAMP HTRF, 2 h; active compounds read low | AID 504810, 2011 | Thyrotropin receptor (Homo sapiens), P16473 | 0.2% of 330,000 active;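 active means activity change below a set negative limit, meaning inhibition stronger than a set level, cut at about -70% in these data; inconclusive means activity change between two set negative limits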
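TSHR-expressing cells were treated with compounds, then stimulated with TSH at EC80 (4nM final) for 2 hours at 37 deg C. Cellular cAMP was measured by HTRF competition between lysate cAMP and cAMP-d2 for a cryptate-labelled anti-cAMP antibody.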
B2AR arrestin: qHTS assay of beta-arrestin-biased ligands of beta2-adrenergic receptor; beta-arrestin recruitment to beta2AR, cell-based reporter; AID 492947, 2010; Beta-2 adrenergic receptor (Homo sapiens), P07550; 0.02% of 330,000 active; Potency, µM (doses to about 46.1 µM), for the others: top-dose activation, usual class: activators;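 further: potency means the concentration at half of the fitted maximal effect; 0% = DMSO controls and full agonism = EC100 isoproterenol or metaproterenol; nearly all actives have a fitted effect of over 65% in size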
RORgamma inh: qHTS for inhibitors of ROR gamma transcriptional activity; Drosophila S2 Gal4-RORgamma UAS-luciferase reporter, 20 h; Potency, µM (top dose mostly 53.6 µM), without a hit: at the top dose activity change, negative = inhibition, hits mostly inhibitors; 5.4% of 310,000 active; further: potency means the concentration at half of the fitted maximal effect; nearly all actives have a fitted effect of over 60% in size
Target sequence (P51450 whole entry, looked up, the tested form may be a part): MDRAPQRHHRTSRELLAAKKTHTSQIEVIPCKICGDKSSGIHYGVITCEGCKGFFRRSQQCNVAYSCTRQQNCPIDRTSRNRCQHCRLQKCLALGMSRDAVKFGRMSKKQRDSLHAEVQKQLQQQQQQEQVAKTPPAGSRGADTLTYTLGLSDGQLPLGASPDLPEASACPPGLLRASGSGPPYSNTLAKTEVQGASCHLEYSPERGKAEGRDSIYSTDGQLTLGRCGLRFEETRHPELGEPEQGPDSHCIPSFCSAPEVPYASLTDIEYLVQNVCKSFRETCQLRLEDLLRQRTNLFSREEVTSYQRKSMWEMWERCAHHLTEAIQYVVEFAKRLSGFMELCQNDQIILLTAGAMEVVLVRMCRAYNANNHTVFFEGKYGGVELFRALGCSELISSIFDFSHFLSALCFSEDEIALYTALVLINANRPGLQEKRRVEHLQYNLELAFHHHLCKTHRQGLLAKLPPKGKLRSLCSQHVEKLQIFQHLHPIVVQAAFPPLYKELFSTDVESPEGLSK
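In this cell-based reporter format, copper sulfate (700 uM final) drives Gal4–ROR gamma fusion expression from a metallothionein promoter in Drosophila Schneider cells; compounds preincubated 1 hr, reporter read after 20 hr at ambient temperature.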
The depositor's hits bear a star; ? = inconclusive; nt = no result shown; ! = not active in a repeat; [ ] = dose if it differs, or a comment. Unless noted, the call rests on the fitted dose curve; in most records, active means well fitted curve in the direction sought with a large enough effect; inconclusive means small, poorly fitted or top-dose-only effect, or another doubt; inactive means no such curve, though single readings can be large; an effect the other way counts as inactive or inconclusive. Unless noted, on the % scale 0 is the no-effect control and ±100 the full control effect.

SMILES | VP16 counter | ELG1 DNA repair | TSHR antagonist | B2AR arrestin | RORgamma inh
CN(C)NC(=S)Nc1ccc2nc(-c3ccccn3)c(-c3ccccn3)nc2c1 | 16µM* | 15% | -7 | 0% | 13µM*
COc1ccc(OCc2n[nH]c(=S)n2-c2ccc(C)cc2)cc1 | ? | -2% | 4 | 0% | 2.2µM*
Cc1nc(Nc2ccc(S(N)(=O)=O)cc2)sc1-c1ccccc1 | 11% | ? | -7 | -1% | 42%
CCOc1ccc(S(=O)(=O)Nc2cccc(N(C)S(C)(=O)=O)c2)cc1 | -24% | -15% | 17 | 0% | 1%
Cn1cc(-c2nc3cncnc3n(Cc3ccc(F)cc3)c2=O)c2ccccc21 | -19% | nt | nt | nt | -9%
Cc1ccc(NC(=O)CSc2nnc(/N=C/N(C)C)s2)cc1 | -21% | -9% | 2 | 0% | 18µM*
O=S(=O)(c1ccccc1)N1CCC(O)(CSc2ccc(F)cc2)CC1 | -22% | ? | -12 | 0% | 5%
O=C(c1cccc(F)c1)N1CCC[C@@]2(CCN(c3ccncc3)C2)C1 | 8% | nt | nt | nt | -13%
O=C(CSc1nnc(-c2cccnc2)n1-c1ccccc1)Nc1ccccc1 | 13% | -23% | 2 | 0% | -15%
O=C(O)c1ccccc1-c1nc2cc(Cl)ccc2c(=O)n1O | 2% | 18% | -2 | 0% | 8%
C=CCNc1nc(N(c2ccccc2)c2ccccc2)nc(-n2ccnc2)n1 | -13% | -3% | -4 | 0% | 11µM*
CC(=O)c1ccc(-c2ccc(C(=O)N(C)c3c(N)n(Cc4ccccc4)c(=O)[nH]c3=O)o2)cc1 | nt | ? | 3 | 0% | nt
O=C(/C=C/c1c(C(=O)O)[nH]c2cc(Cl)cc(Cl)c12)Nc1ccccc1 | -7% | nt | nt | nt | -12%
FC(F)(F)c1cccc(NC(=S)NCc2ccccn2)c1 | 7.1µM* | 15% | -10 | -1% | 3.5µM*
Cc1ccc(Nc2cc(-c3ccccc3)nc3ncnn23)cc1 | ? | 0% | -8 | 0% | 11µM*
Cc1ccc(OCCNC(=O)c2ccc(NC(=O)CC3SC(N4CCCC4)=NC3=O)cc2)cc1 (centres undefined) | nt | -29% | nt | 0% | nt
COc1ccc(C2=NN(CN3C(=O)C(=O)c4ccccc43)C(c3cccc([N+](=O)[O-])c3)C2)cc1 (centres undefined) | 4% | 0% | -7 | 0% | -7%
CCOC(=O)N1CCC(NC(=O)c2ccc(N3CCC4(CC3)OCCO4)c([N+](=O)[O-])c2)CC1 | -16% | 16µM* | -11 | 0% | 21%
CN(C)S(=O)(=O)c1ccc(C(=O)Nc2nnc(-c3cccs3)o2)cc1 | 1.3µM* | ? | -8 | 0% | 0.63µM*
COc1ccccc1-c1cncnc1NCc1cccs1 | 6% | nt | nt | nt | 0%
Cc1cccc(N2CC(C(=O)NC3CCCCCC3)CC2=O)c1C (centres undefined) | nt | ? | 1 | 0% | nt
COc1ccc(-c2nnc(SCC(=O)Nc3nncs3)o2)cc1 | 8.9µM* | ? | -13 | -1% | 7.1µM*
COc1ccc(Nc2nc(N)nc(CSC(=S)N3CCN(c4ccccc4)CC3)n2)cc1 | 1% | 12µM* | -9 | 0% | 24%
Cc1cc[n+](CC[n+]2ccc(C)cc2)cc1 | nt | 3% | 28 | 0% | nt
Cc1ccc(SCc2c(C(=O)N/N=C/c3ccoc3)nnn2-c2nonc2N)cc1 | 16µM* | -5% | -18 | 0% | 7.9µM*
SMILES | VP16 counter | ELG1 DNA repair | TSHR antagonist | B2AR arrestin | RORgamma inh
COc1ccc(-c2nc(CN3CCN(c4ncnc5ccccc45)CC3)c(C)o2)c(OC)c1 | ? | 7.3µM* | -17 | -1% | -93%
Cc1ccc(CCC(=O)Nc2ccc(Cl)cc2)o1 | 9% | 6% | 14 | -1% | -27%[1.91 µM]
Cc1noc(C)c1-c1nc(NCCN2CCOCC2)c2ccccc2n1 | 6% | nt | nt | nt | -41%
CS(=O)(=O)N(CC(=O)N1CCN(C(c2ccccc2)c2ccccc2)CC1)C1CCCCC1 | -1% | ? | -5 | 0% | 13µM*
O=C(C1=C(c2ccccc2)C(=O)c2ccccc2C1=O)c1ccccc1 | 11µM* | 6.5µM* | 8 | -1% | 11µM*
c1ccc2c(c1)Cc1cc3ccccc3nc1-2 | ? | ? | -1 | -1% | 11µM*!
C/C(=N\NC(=S)NCCc1ccccc1)c1cccc(Br)c1 | ? | -12% | 18 | ? | 4.5µM*
Brc1ccc(CNc2nc3ccccc3n2CCN2CCCCC2)cc1 | -22% | -3% | 1 | -1% | ?
Cc1cccc(N2CCN(C(=O)CCCCCn3c(=S)[nH]c4ccc(N5CCOCC5)cc4c3=O)CC2)c1C | 11µM* | 16µM* | -10 | -1% | 7.1µM*
CCOc1ccc(Nc2nc(NCC3CCCO3)c3ccccc3n2)cc1 (centres undefined) | ? | 7.3µM* | -19 | 0% | ?
CCN(CC)CC(=O)c1c(N)n(Cc2ccccc2)c(=O)n(C)c1=O | 4% | 8% | -7 | -1% | 3%
COc1ccc(O)c(/C=N/NC(=O)CCC(=O)Nc2ccc(C)cc2)c1 | -17% | ? | -2 | 0% | 6.3µM*
COCCN1Cc2cccc(C(=O)Nc3ccc(-c4nc5ccccc5[nH]4)cc3)c2C1=O | -7% | ? | -6 | 0% | 22%[10 µM]
COc1ccc(CCC(=O)c2c(O)cc(O[C@@H]3O[C@H](CO)[C@@H](O)[C@H](O)[C@H]3O[C@@H]3O[C@@H](C)[C@H](O)[C@@H](O)[C@H]3O)cc2O)cc1O | 8% | nt | nt | nt | -5%
CC1CC(C)CN(C(=O)CSc2nnc(N)s2)C1 (centres undefined) | -2% | 17% | 33 | 0% | -17%
O=S(=O)(c1ccc(NC(=S)NCc2ccc(F)cc2)cc1)N1CCOCC1 | -1% | -7% | -8 | 0% | -4%
CN(Cc1ccccc1)c1nc(CN2CCOCC2)nc2scc(-c3ccccc3)c12 | ? | ? | 3 | 0% | 10µM*
O=C(NNC1=Nc2cccc3cccc1c23)c1ccccc1Br | 1.1µM* | 10% | -5 | -1% | 0.71µM*
CCCCNC(=O)[C@@H]1Cc2ccccc2N1C(=O)[C@H](N)CC | 9% | nt | nt | nt | 10%
